# Laboratory results published in PubChem BioAssay (NCI).
# This is part of a sample that, as a whole, favours compounds with a hit. Of some 79,000 tested, about 15% had one in any assay. Values without a mark were called inactive. The source made the active and inactive calls. No stated cut-off is given here; in the data, active means growth inhibition above about 70%; inactive means the rest.
# Columns and labels:
# [1] = NCI Yeast Anticancer Drug Screen. Data for the rad50 strain (AID 155);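 further: 0% = growth of vehicle-only cultures of the same strain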; conditions: S. cerevisiae rad50 strain growth inhibition, stronger effect = higher value
# How it was run: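 Vehicle-treated cultures provide the reference for the growth inhibition reported for compound-exposed, repair-deficient yeast.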
# [2] = NCI Yeast Anticancer Drug Screen. Data for the mec2-1 strain (AID 157); conditions: S. cerevisiae mec2-1 strain, stronger effect = higher value
# How it was run: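 Cells of the genetically defined mec2-1 yeast strain are incubated with test compound. Inhibition of growth is calculated against vehicle-treated controls.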
# [3] = NCI Yeast Anticancer Drug Screen. Data for the sgs1 mgt1 strain (AID 161);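 further: 0% = growth of cultures given vehicle only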; conditions: S. cerevisiae sgs1 mgt1 strain, stronger effect = higher value
# How it was run: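 Inhibition of yeast growth, normalised to vehicle-treated controls, is reported for a strain bearing genetic alterations in DNA damage repair.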
# [4] = NCI Yeast Anticancer Drug Screen. Data for the cln2 rad14 strain (AID 165);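 further: 0% = growth equal to vehicle treated cultures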; conditions: S. cerevisiae cln2 rad14 strain, stronger effect = higher value
# How it was run: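 The screen exposed genetically defined yeast (cln2 rad14) to test compounds and scored growth inhibition relative to vehicle-treated controls.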
# [5] = NCI Yeast Anticancer Drug Screen. Data for the bub3 strain (AID 167); conditions: S. cerevisiae bub3 mutant strain, stronger effect = higher value
# How it was run: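 Mutant yeast screening strain plus compound; vehicle-treated cultures serve as the 0% inhibition reference.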
# [6] = NCI Yeast Anticancer Drug Screen. Data for the mlh1 rad18 strain (AID 175); conditions: S. cerevisiae mlh1 rad18 strain growth inhibition, stronger effect = higher value
# How it was run: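 Compound-treated yeast growth, normalised to vehicle controls. Strain bears defined DNA repair mutations.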
# [7] = at 5.0 µM (retest, dose inferred, filed as 0.5)
# [8] = at 50.0 µM (retest, dose inferred, filed as 5.0)
SMILES,"growth inhibition [1, 7]","growth inhibition [1, 8]",growth inhibition ([1]; at 50.0 µM),"growth inhibition [2, 7]","growth inhibition [2, 8]",growth inhibition ([2]; at 50.0 µM),"growth inhibition [3, 7]","growth inhibition [3, 8]",growth inhibition ([3]; at 50.0 µM),"growth inhibition [4, 7]","growth inhibition [4, 8]",growth inhibition ([4]; at 50.0 µM),"growth inhibition [5, 7]","growth inhibition [5, 8]",growth inhibition ([5]; at 50.0 µM),"growth inhibition [6, 7]","growth inhibition [6, 8]",growth inhibition ([6]; at 50.0 µM)
O=S(=O)(c1ccc(O)cc1)c1ccc(Cl)cc1,-8%,38%,44.3%,-11%,20%,81.3% (active),-5%,49%,79.5% (active),4%,35%,49.1%,0%,46%,56.2%,4%,79% (active),48.2%
CN(C)CCC1(C2=CCCC2)CC/C(=C\c2ccccc2Cl)C1=O (configuration not stated),-1%,60%,69.3%,-18%,28%,22.6%,0%,62%,42.4%,-10%,51%,73% (active),19%,76% (active),36.5%,4%,92% (active),87.8% (active)
CC1=NC(=Cc2ccc(Cl)cc2)C(=O)N1n1c(-c2ccccc2)nc2ccccc2c1=O,-8%,59%,67.3%,-10%,83% (active),70.2% (active),-7%,71% (active),86% (active),-24%,83% (active),80% (active),-6%,87% (active),82% (active),5%,59%,81.5% (active)
CC1(C)CC([P+](c2ccccc2)(c2ccccc2)c2ccccc2)=NN1,66%,91% (active),76.2% (active),41%,84% (active),77.5% (active),60%,89% (active),79.5% (active),48%,81% (active),46%,71% (active),91% (active),83.5% (active),56%,83% (active),79.5% (active)
CC(=O)N=C1N(/C=C2\C(=O)Oc3ccccc3C2=O)C(=O)/C(=C/c2ccco2)N1C,-12%,84% (active),97.6% (active),3%,74% (active),97.1% (active),-6%,65%,96.2% (active),-7%,24%,91% (active),-22%,76% (active),97.7% (active),-17%,61%,98.7% (active)
O=[N+]([O-])c1ccc(Oc2c(Cl)cccc2Cl)cc1,-7%,9%,-12.9%,-13%,-5%,-11.7%,-6%,-33%,5.4%,-9%,-1%,-44.1%,14%,19%,75.5% (active),-12%,13%,14.8%
CCCCCCCCCCCCCCOC(=O)C(N)Cc1ccc(O)cc1 (configuration not stated),7%,97% (active),98.6% (active),1%,98% (active),99.2% (active),4%,98% (active),97.9% (active),1%,94% (active),95.1% (active),3%,98% (active),98.5% (active),7%,97% (active),98.8% (active)
C[N+](C)([O-])CCOc1cc2c(c3ccccc13)-c1ccccc1C2=O,1%,63%,83.8% (active),-1%,7%,-4.3%,-4%,19%,-8.2%,-5%,5%,13%,-5%,4%,0.15%,1%,13%,16.9%
Cc1cc(N)c2ccccc2[n+]1CCCCCCCCCC[n+]1c(C)cc(N)c2ccccc21,42%,98% (active),89.3% (active),47%,95% (active),92.8% (active),98% (active),96% (active),92.3% (active),90% (active),99% (active),91% (active),97% (active),98% (active),91% (active),51%,97% (active),81.3% (active)
